Assay results taken from PubChem BioAssay (NCI).
This is part of a sample that, as a whole, favours compounds with a hit. Of some 83,000 tested, about 20% had one in any assay.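 Cells were grown in 96-well plates and exposed to the test compound at a single concentration for 48 hours; results are reported as percent growth, with values below 10 considered active.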 Activity calls are given as the source filed them.

Tests used:
Test in all cases: NCI-60 one-dose screen, 48 h (100 = growth as untreated, 0 = no growth, -100 = all killed)
Details in all cases: 10 µM unless noted
[1] = test system: HCT-15 colon
[2] = test system: HT29 colon
[3] = test system: SNB-75 CNS
[4] = test system: SNB-19 CNS
[5] = test system: U251 CNS
[6] = test system: PC-3 prostate
[7] = test system: SK-MEL-5 melanoma
[8] = test system: UACC-62 melanoma
[9] = test system: LOX IMVI melanoma
[10] = test system: SK-MEL-28 melanoma
[11] = test system: SK-MEL-2 melanoma
[12] = test system: SN12C renal
[13] = test system: UO-31 renal
[14] = test system: TK-10 renal
[15] = test system: ACHN renal
[16] = test system: A498 renal
[17] = test system: MOLT-4 leukemia
[18] = test system: EKVX NSCLC
[19] = test system: CAKI-1 renal
[20] = test system: CCRF-CEM leukemia

Measured: growth

O=C(N/N=C/c1ccncc1)c1ccccc1Nc1cccc(C(F)(F)F)c1
inactive: [1] 74.2% | [2] 99.3% | [3] 75.8% | [4] 72.2% | [5] 86.9% | [6] 75.8% | [7] 76% | [8] 81% | [9] 70.5% | [10] 94.9% | [11] 99.3% | [12] 90.8% | [13] 60.9% | [14] 102% | [15] 90.5% | [16] 71.9% | [17] 72.2%

CC(C)(C)CC(C)(C)Nc1c(-c2ccc3c(c2)OCO3)nc2cnccn12
inactive: [1] 84.1% | [2] 80% | [3] 67.5% | [4] 90.9% | [5] 95.6% | [6] 67% | [7] 87.7% | [8] 66% | [9] 94% | [10] 94.3% | [18] 80.3% | [12] 92.8% | [13] 63.1% | [14] 98.3% | [15] 86.5% | [19] 69.6% | [16] 75.6% | [20] 89.1% | [17] 69.4%

COc1ccc(NC(=O)c2sc3nc(C)c(C(O)c4ccc(OC)cc4)cc3c2N)cc1 (configuration not stated)
inactive: [1] 16.3% | [4] 71.2% | [5] 25.9% | [6] 22.6% | [8] 31.6% | [9] 40.5% | [10] 65.8% | [11] 45.6% | [12] 33% | [13] 20.6% | [14] 60.7% | [15] 36.3% | [19] 30.4% | [16] 12.6% | [20] 21.7% | [17] 15.8%
active: [2] 4.97% | [3] -16% | [7] 9.53%

Fc1ccc(C2CC(c3cccc(Nc4ccncc4)c3)=NN2c2cc(Cl)cc(Cl)c2)cc1 (configuration not stated)
active: [1] -42.3% | [2] -21.5% | [5] -29.5% | [9] -83% | [20] 0.277% | [17] 1.57%
inactive: [3] 72.2% | [4] 82.3% | [6] 26% | [8] 98.7% | [10] 20.2% | [11] 105% | [18] 80% | [12] 72% | [13] 47.6% | [14] 74.8% | [15] 43.3% | [16] 94.5%

C=C1C(=O)O[C@H]2[C@H]1CC/C(COC(=O)/C=C/c1c[nH]c3ccccc13)=C\CC[C@@]1(C)O[C@@H]21
active: [1] -64.6% | [2] -83.6% | [3] -53.7% | [4] -68.8% | [5] -98.1% | [6] -73.4% | [7] -98.4% | [8] -71.9% | [9] -97.3% | [10] -54% | [18] -41.4% | [12] -54% | [13] -100% | [14] -99.2% | [15] -100% | [16] -98.8% | [20] 2.46% | [17] 5.13%

O=c1[nH]nc(-c2ccc(Br)cc2)cc1Cc1ccc(O)cc1
inactive: [1] 105% | [2] 103% | [3] 91.9% | [4] 81.2% | [5] 105% | [6] 80.4% | [7] 87.1% | [8] 85.6% | [9] 97.4% | [10] 104% | [12] 90.5% | [13] 77.3% | [14] 139% | [15] 105% | [19] 98.1% | [16] 103% | [17] 17.9%
active: [20] -9.56%

CNC(=O)Nc1ccc(-c2nc(N3CCOCC3)nc3c2cnn3C2CCOCC2)cc1
inactive: [20] 23.8% | [17] 11.9%
active: [1] 8.73% | [2] 6.44% | [3] -37.9% | [4] 7.91% | [5] 4.14% | [6] 6.22% | [7] -47.7% | [8] -39.6% | [9] 4.58% | [10] -14.1% | [18] -24.3% | [12] 7.06% | [13] -23.5% | [14] -38% | [15] 4.27% | [19] -19.3%

CCCCCCOc1ccc(/C=N/Nc2cc(C)nc3ccc(Br)cc23)cc1
inactive: [8] 25.8%
active: [1] -83.5% | [2] -65.5% | [3] -94.5% | [4] -73.7% | [5] -64.8% | [6] -73% | [9] -94.1% | [10] -81.9% | [11] -14% | [18] -21.2% | [12] -88.9% | [13] -97.5% | [14] -85.7% | [15] -98.3% | [19] -72.4% | [20] -23.3% | [17] -51.4%

c1ccc(Cn2nc3c(c2-c2ccccc2)-c2oncc2CC3)cc1
inactive: [1] 99.3% | [2] 96.3% | [3] 84.6% | [4] 102% | [5] 87.9% | [6] 68.5% | [8] 76.2% | [9] 90.2% | [10] 94.4% | [11] 102% | [18] 90.1% | [12] 95.3% | [13] 82.7% | [14] 107% | [15] 97.6% | [19] 77.9% | [16] 89.4% | [20] 80.4% | [17] 79.8%

COC(=O)C1=C(C(=O)ONCCN(C)C)C2C=CC1(C(Cc1ccccc1)Nc1ccc(F)cc1)O2 (configuration not stated)
inactive: [1] 48.1% | [2] 75.1% | [3] 106% | [4] 105% | [5] 100% | [6] 105% | [8] 90.9% | [9] 96.3% | [10] 96.1% | [11] 97% | [18] 102% | [12] 87% | [13] 81% | [14] 65.4% | [19] 88% | [17] 30.6%
active: [15] -18.8% | [20] 2.02%

COc1cc(C2CC(c3cccc(Nc4ccncc4)c3)=NN2C(C)=O)cc(OC)c1OC (configuration not stated)
inactive: [1] 98% | [2] 78.5% | [3] 67.4% | [4] 93% | [5] 91.5% | [6] 84.2% | [8] 93.9% | [9] 85.3% | [10] 96.6% | [11] 99.1% | [18] 87.5% | [12] 94% | [13] 89.1% | [14] 97.7% | [15] 99.5% | [19] 78.9% | [16] 94.1% | [20] 92.7% | [17] 84.4%

CCNNC(=O)[C@@H]1[C@H](c2cc(OC)c(OC)c(OC)c2)c2cc3c(cc2[C@H](O)[C@H]1CO)OCO3
active: [1] 5.4% | [2] -10%
inactive: [3] 30.3% | [4] 35.6% | [5] 12.7% | [6] 12.5% | [8] 50% | [9] 14.4% | [10] 55% | [11] 21.6% | [18] 44.8% | [12] 24% | [13] 42% | [14] 41.6% | [15] 28.6% | [19] 29.3% | [20] 14.6% | [17] 12.8%

O=S(=O)(NCCCNc1nccc(-c2c(-c3cccc(O)c3)nc3occn23)n1)c1ccc(F)cc1
active: [8] -1.99%
inactive: [1] 90.2% | [2] 36.3% | [3] 104% | [4] 113% | [5] 95.3% | [6] 81.4% | [7] 35.7% | [9] 44.4% | [10] 33.7% | [18] 101% | [12] 74.9% | [13] 92.1% | [14] 116% | [15] 79.1% | [19] 72.2% | [20] 89% | [17] 70%

Cn1ncc2c(Nc3ccccc3Cl)nc(Cl)nc21
inactive: [1] 98.4% | [2] 96.2% | [3] 78.6% | [4] 114% | [5] 112% | [6] 109% | [7] 107% | [8] 87.1% | [9] 104% | [10] 119% | [12] 92% | [13] 101% | [14] 119% | [15] 95.6% | [19] 99.9% | [16] 178% | [20] 104% | [17] 125%

CCN1C(=O)N(CC)C2C1NN=c1s/c(=C3\C(=O)Nc4ccccc43)c(=O)n12 (configuration not stated)
active: [2] 5.74% | [3] -13.6% | [16] -26.6%
inactive: [1] 26.8% | [4] 36.5% | [5] 31.4% | [6] 22.6% | [8] 30.9% | [9] 42.2% | [10] 53% | [11] 37.6% | [18] 65.3% | [12] 34% | [13] 42.9% | [14] 60.5% | [15] 43% | [19] 35.5% | [17] 46.1%

CN(C)c1ccc(-c2c(C#N)c(N)n3nc(N)c(C#N)c3c2C#N)cc1
inactive: [1] 81.8% | [2] 83.5% | [3] 88.5% | [4] 95.4% | [5] 90.1% | [6] 76.6% | [7] 71.1% | [8] 113% | [10] 96.3% | [18] 76.5% | [12] 72.3% | [13] 75.5% | [14] 82.4% | [15] 86.5% | [16] 106% | [20] 94% | [17] 90%
active: [9] 8.51%

Cc1ccc(-c2csc(/N=C3\C(=O)Nc4ccccc43)n2)cc1
inactive: [1] 32% | [3] 55.5% | [4] 22.8% | [10] 13.7% | [12] 23.4% | [13] 42% | [15] 36.7%
active: [2] -8.75% | [5] -47.5% | [6] 2.72% | [8] 0.615% | [9] -0.0538% | [11] -51.2% | [14] 8.33% | [20] 6.64% | [17] -19.5%
